Here are results for 16 molecules from ChEMBL document CHEMBL1961873, “Compounds: GSK PKIS; Assays: Nanosyn kinase panel” (2012).

Assay [1] deals with Ribosomal protein S6 kinase alpha-6 (Homo sapiens) (UniProt Q9UK32). Particulars: at 1 µM.
Assay [2] has as its target T1, Serine/threonine-protein kinase Sgk1 (Homo sapiens) (UniProt O00141).
T1 sequence (whole entry): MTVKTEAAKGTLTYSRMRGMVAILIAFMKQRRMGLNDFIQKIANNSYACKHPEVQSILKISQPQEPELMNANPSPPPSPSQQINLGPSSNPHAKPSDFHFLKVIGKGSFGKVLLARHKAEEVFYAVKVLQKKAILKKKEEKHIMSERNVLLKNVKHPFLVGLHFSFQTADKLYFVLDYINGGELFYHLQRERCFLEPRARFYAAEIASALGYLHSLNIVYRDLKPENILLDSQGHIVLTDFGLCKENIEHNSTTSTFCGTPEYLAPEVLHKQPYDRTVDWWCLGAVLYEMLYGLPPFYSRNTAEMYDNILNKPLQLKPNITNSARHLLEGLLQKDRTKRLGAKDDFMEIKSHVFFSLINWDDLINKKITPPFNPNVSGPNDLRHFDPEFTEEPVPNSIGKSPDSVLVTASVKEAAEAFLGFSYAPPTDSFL
To be noted: at 0.1 µM.

Assay [3] concerns the target T1, Serine/threonine-protein kinase Sgk1 (Homo sapiens). Particulars: at 1 µM.
Assay [4] has as its target T2, Serine/threonine-protein kinase Sgk2 (Homo sapiens) (UniProt Q9HBY8).
T2 sequence (whole entry): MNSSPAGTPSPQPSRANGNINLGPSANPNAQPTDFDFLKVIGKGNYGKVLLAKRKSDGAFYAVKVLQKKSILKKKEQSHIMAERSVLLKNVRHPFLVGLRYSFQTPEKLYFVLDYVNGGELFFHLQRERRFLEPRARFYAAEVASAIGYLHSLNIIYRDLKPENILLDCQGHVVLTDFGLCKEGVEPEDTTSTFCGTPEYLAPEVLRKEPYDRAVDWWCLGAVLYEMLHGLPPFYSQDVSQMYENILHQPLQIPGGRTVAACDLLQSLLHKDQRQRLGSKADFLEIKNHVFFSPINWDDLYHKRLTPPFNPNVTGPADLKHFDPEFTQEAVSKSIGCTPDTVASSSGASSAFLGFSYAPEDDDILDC
Particulars: at 0.1 µM.

The target in assay [5] is T2, Serine/threonine-protein kinase Sgk2 (Homo sapiens). Particulars: at 1 µM.
Assay [6] concerns the target T3, Serine/threonine-protein kinase Sgk3 (Homo sapiens) (UniProt Q96BR1).
T3 sequence (whole entry): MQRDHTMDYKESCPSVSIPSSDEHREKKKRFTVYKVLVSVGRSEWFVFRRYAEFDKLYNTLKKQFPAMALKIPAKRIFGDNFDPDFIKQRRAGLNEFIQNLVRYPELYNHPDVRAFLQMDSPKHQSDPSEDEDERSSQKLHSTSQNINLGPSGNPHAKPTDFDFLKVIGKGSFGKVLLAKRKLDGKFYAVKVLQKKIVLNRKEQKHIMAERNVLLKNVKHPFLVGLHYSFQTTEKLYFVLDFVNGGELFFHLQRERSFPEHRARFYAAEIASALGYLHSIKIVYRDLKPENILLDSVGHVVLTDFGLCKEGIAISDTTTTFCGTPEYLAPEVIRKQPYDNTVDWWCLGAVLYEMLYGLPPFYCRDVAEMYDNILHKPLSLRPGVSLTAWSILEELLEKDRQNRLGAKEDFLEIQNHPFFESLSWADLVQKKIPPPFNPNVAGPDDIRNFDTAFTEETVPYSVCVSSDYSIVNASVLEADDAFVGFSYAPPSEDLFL
To be noted: at 0.1 µM.

For assay [7], the target named is T3, Serine/threonine-protein kinase Sgk3 (Homo sapiens). Particulars: at 1 µM.
Assay [8] addresses 5'-AMP-activated protein kinase catalytic subunit alpha-1 (Homo sapiens) (UniProt Q13131). To be noted: at 0.1 µM.
Assay [9] has the same target. Particulars: at 1 µM.
The target of assay [10] is 5'-AMP-activated protein kinase catalytic subunit alpha-2 (Homo sapiens) (UniProt P54646). Particulars: at 0.1 µM.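 Also: mean inhibition measured on the AMPK complex of alpha2, beta1 and gamma1 subunits.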
5'-AMP-activated protein kinase catalytic subunit alpha-2 (Homo sapiens), sequence (P54646 whole entry, looked up): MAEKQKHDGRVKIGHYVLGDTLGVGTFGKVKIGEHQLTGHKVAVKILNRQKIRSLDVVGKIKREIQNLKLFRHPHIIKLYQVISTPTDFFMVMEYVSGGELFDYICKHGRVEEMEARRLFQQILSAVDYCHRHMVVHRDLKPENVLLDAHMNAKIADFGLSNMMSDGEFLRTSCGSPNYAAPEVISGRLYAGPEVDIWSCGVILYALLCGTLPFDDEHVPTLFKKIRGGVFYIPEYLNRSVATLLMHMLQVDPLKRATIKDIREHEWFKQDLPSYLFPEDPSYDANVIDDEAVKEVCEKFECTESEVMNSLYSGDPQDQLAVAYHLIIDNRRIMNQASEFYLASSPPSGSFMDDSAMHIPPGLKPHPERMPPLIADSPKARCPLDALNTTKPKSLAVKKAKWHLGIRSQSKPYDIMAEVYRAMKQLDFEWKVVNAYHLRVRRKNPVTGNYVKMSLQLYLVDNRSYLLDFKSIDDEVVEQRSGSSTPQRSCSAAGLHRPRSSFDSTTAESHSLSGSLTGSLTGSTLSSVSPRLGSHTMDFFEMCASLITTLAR

Where “and” joins values, the source holds several entries; their conditions need not be identical. Identical values can stand only once.

5'-AMP-activated protein kinase catalytic subunit alpha-1 (Homo sapiens), sequence (Q13131 whole entry, looked up): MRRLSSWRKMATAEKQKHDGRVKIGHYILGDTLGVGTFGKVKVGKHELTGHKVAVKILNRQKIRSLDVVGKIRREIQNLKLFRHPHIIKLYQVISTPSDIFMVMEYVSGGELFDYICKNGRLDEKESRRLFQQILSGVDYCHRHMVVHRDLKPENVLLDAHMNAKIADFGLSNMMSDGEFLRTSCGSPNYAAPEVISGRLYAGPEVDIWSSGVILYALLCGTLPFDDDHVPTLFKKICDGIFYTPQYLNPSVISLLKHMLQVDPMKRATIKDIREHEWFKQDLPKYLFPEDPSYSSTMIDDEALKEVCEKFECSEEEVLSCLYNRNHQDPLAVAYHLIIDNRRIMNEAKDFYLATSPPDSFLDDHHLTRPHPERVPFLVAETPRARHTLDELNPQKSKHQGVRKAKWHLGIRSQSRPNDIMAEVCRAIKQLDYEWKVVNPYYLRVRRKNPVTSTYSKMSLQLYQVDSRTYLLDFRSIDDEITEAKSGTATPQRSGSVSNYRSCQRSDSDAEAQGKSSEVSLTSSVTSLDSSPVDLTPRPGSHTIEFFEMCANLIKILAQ
Ribosomal protein S6 kinase alpha-6 (Homo sapiens), sequence (Q9UK32 whole entry): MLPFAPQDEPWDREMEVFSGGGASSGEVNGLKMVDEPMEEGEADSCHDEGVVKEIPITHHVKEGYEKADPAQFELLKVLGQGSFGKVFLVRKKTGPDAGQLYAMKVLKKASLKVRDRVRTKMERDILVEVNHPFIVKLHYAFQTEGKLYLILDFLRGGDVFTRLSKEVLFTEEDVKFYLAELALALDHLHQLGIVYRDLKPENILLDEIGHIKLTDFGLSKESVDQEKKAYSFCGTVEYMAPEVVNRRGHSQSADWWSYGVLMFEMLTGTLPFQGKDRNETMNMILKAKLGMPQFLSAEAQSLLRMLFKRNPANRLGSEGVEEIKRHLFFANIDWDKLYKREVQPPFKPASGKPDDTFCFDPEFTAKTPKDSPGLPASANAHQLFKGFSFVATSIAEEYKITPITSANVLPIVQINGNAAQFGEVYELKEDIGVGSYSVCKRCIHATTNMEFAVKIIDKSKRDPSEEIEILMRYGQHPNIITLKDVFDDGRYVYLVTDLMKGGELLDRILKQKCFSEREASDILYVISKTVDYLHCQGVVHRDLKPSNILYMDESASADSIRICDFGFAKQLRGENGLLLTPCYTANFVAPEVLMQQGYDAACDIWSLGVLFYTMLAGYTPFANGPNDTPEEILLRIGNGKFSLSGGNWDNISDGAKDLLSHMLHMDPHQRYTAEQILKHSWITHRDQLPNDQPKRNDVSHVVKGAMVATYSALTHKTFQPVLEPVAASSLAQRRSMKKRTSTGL

Broadly, the inhibition is the change of the read-out against control, counted positive when it falls. Regarding `CCn1c(-c2nonc2N)nc2cncc(C(=O)NCCNC)c21`, the inhibition is 37.3% in [1]; 3.75% in assay [2]; 18.1% in assay [3]; 2.29% in assay [4]; 17.7% in [5]; 21.3% in assay [6]. Besides, the inhibition in assay [7] is 66.2%; in assay [8], 3.01%; in assay [9], 8.23%; in [10], 2.58%.
`CCS(=O)(=O)c1ccc(OC)c(Nc2ncc(-c3cccc(C(C)=O)c3)o2)c1`: the inhibition in [1] is 2.13%; in assay [2] it was 0.32%; in assay [3], 5.11%; in [4], 2.27%; in [5] it was 3.41%; in assay [6], 1.59%. Besides, the inhibition in [7] is 2.93%; in assay [8] it was 2.21%; in assay [9] it was 4.72%; in [10], -0.37%.
For the molecule `Cn1c(-c2nonc2N)nc2cnccc21`, the inhibition worked out at 5.91% in assay [1]; 3.35% in assay [2]; 6.24% in [3]; 5.57% in assay [4]; 10.7% in [5]; 2.77% in assay [6]. Besides, the inhibition is 13.6% in [7], 3.36% in assay [8], 3.2% in assay [9] and 0.94% in assay [10].
Regarding `CN1CCC(n2cnc(-c3ccc(F)cc3)c2-c2ccnc(NCCO)n2)CC1`, the inhibition in [1] is 1.96%; in [2], 3.61%; in [3], 6.71%; in assay [4] it was 0.04%; in [5] it was 5.93%; in assay [6] it was 5.14%. Moreover, the inhibition turned out to be 3.95% in [7], 2.98% in [8], 6.22% in assay [9] and 1.25% in assay [10].
Consider `CS(=O)(=O)CCNCc1ccc(-c2ccc3ncnc(Nc4ccc(OCc5cccc(C(F)(F)F)c5)cc4)c3c2)o1`, for which the inhibition worked out at 1.68% in assay [1]; 2.43% in assay [2]; 1.63% in assay [3]; 4.41% in assay [4]; 2.6% in assay [5]; 3.89% in [6]. Also, the inhibition was 2.45% in assay [7], 1.06% in [8], 5.76% in assay [9] and 6.24% in assay [10].
In the case of `CNC(=O)c1ncccc1Nc1nc(Nc2cc3c(cc2OC)CCCN3C(=O)CN(C)C)nc2[nH]ccc12`, the inhibition in assay [1] was 19.7%; in assay [2] it was 2.04%; in assay [3], 2.57%; in [4], 0.57%; in [5], 1.29%; in assay [6] it was 4.05%. For the same molecule, the inhibition was 4.49% in [7], 5.47% in assay [8], 6.88% in [9] and 3.31% in assay [10].
Turning to `Nc1nonc1-c1nc2cnccc2n1C1CC1`, the inhibition in [1] is 39.3% and 40.7%; in assay [2], 2.58% and 2.55%; in assay [3], 12.5% and 16.1%; in [4], 8.13% and 8.47%; in assay [5] it was 50.4% and 54.2%; in assay [6], 20% and 22.1%. The inhibition was 61.8% and 65.5% in assay [7]; 5.9% and 3.15% in assay [8]; 14.3% and 11.5% in assay [9]; 1.84% and 3.94% in assay [10].
For `CNC(=O)c1cncc(/C=C/c2ccccc2C)c1`, the inhibition turned out to be 0.63% in [1]; 3.1% in assay [2]; 5.48% in [3]; 2.67% in [4]; 0.66% in assay [5]; 1.58% in assay [6]. In addition, the inhibition in assay [7] was determined as 4.02%; in [8], 3.16%; in assay [9], 7.91%; in assay [10], 2.05%.
Consider `CS(=O)(=O)Nc1ccc(-c2ccc3c(NC(=O)C4CC4)n[nH]c3c2)cc1`, for which the inhibition in assay [1] was 3.46%; in assay [2], 3.96%; in [3], 2.95%; in assay [4], 0.2%; in [5], 4.06%; in assay [6], 2.22%. Further, the inhibition in [7] was determined as 0.14%; in assay [8], 3.58%; in assay [9] it was 6.37%; in [10], 10.3%.
`N#Cc1ccc2c(-c3ccnc(NC4CC4)n3)c(-c3ccc(F)cc3)nn2c1`: the inhibition in assay [1] is 1.24%; in assay [2], 1.64%; in assay [3], 1.98%; in [4], -0.02%; in [5], -1.14%; in [6], 2.02%. Moreover, the inhibition in assay [7] stood at 1.13%; in assay [8] it was 0.78%; in assay [9] it was 0.77%; in [10], 0.36%.
Regarding `CCCNc1cccc(-n2ncc3c(N/N=C/c4ccncc4)ncnc32)c1`, the inhibition amounted to 3.54% in [1]; 2.34% in assay [2]; 13.6% in assay [3]; 2.41% in [4]; 10.9% in [5]; 3.53% in assay [6]. Further, the inhibition in assay [7] is 5.07%; in [8], 1.8%; in assay [9], 3.53%; in assay [10], -1.29%.
Regarding `N#Cc1cccc(Nc2ncc(-c3ccccc3)o2)c1`, the inhibition was -0.13% in [1]; 2.75% in assay [2]; 7.53% in [3]; 1.9% in assay [4]; -1.67% in [5]; 2.18% in [6]. Moreover, the inhibition in assay [7] was 5.3%; in assay [8], 1.1%; in assay [9] it was 1.53%; in assay [10] it was -0.83%.
Regarding `CC1(C)CC(n2cnc(-c3ccc(F)cc3)c2-c2ccnc(N)n2)CC(C)(C)N1`, the inhibition in [1] is 0.95%; in assay [2] it was 1.68%; in assay [3], 5.28%; in assay [4], -3.17%; in assay [5], -3.03%; in assay [6] it was 1.34%. Besides, the inhibition in assay [7] was 1.32%; in assay [8], 0.3%; in assay [9], 1.1%; in [10] it was 3.69%.
Consider `CC1=C(C(=O)Nc2ccc3[nH]ncc3c2)C(c2ccc(F)cc2)N=C(c2ccc(C(F)(F)F)nc2)N1` (stereo not given), for which the inhibition in [1] was found to be 0.46%; in assay [2] it was 1.43%; in assay [3], 2.75%; in assay [4] it was 2.27%; in assay [5], 4.47%; in [6] it was 4.38%. Moreover, the inhibition in assay [7] worked out at 2.31%; in [8], 1.92%; in [9], 8.74%; in assay [10] it was 0.84%.
Regarding `CN(C)CCNC(=O)Nc1ccc(N(C)c2ccnc(Nc3ccc(CS(C)(=O)=O)cc3)n2)cc1`, the inhibition in assay [1] was 3.59%; in [2] it was 3.14%; in [3], 3.11%; in assay [4], 0.71%; in [5], -2.21%; in [6], 3.61%. Besides, the inhibition in [7] was 0.64%; in assay [8], 2.62%; in [9] it was 5.07%; in [10], 2.24%.
Turning to `O=C(O[C@H]1CN[C@H](C#Cc2cc3ncnc(Nc4ccc(OCc5cccc(F)c5)c(Cl)c4)c3s2)C1)N1CCOCC1`, the inhibition in assay [1] was found to be 1.82%; in [2] it was 3.69%; in assay [3] it was 4.68%; in [4], 6.81%; in [5] it was 6.86%; in assay [6], 7.16%. Also, the inhibition in [7] is 6.57%; in [8], 4.66%; in assay [9], 4.92%; in assay [10], 4.18%.
